# Measured values published in PubChem BioAssay.
# Values joined by “and” are separate entries in the source; they are usually repeats but may differ in a detail not shown here. Equal values may be shown once. For some of these results: Results with a measured potency or affinity are listed apart. Active and inactive are the calls of the source. Cut-off read from the data, not from the text of the source, unless noted: active = parasite load remaining mostly below about 12% (no sharp cut-off); inactive = mostly above about 10%.
# Columns and labels:
# [1] = circadian clock period modulators, cell-based, LOPAC library, luminescence reporter (AID 2774; call rule not given here;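 note: values are relative to mean of DMSO wells on each plate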); details: circadian reporter cells, at 7 µM, actives lie on both sides
# [2] = biological target: 6-phosphogluconate dehydrogenase, decarboxylating (Homo sapiens) (UniProt P52209); assay: 6PGD enzyme inhibitors, primary screen, biochemical, human, recombinant enzyme, NADPH absorbance (AID 1159550;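 active = at least 20% inhibition of 6-phosphogluconate dehydrogenase activity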); details: recombinant 6PGD, NADPH absorbance 341 nm; at 10 µM; stronger effect = higher value
# [3] = differential killing of epithelial or mesenchymal cells, primary screen, imaging, PC-3E GFP, TEM4-18 mCherry, co-culture (AID 1345086;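 active = compounds killing one labelled cell type while sparing the other, by normalised counts and ratio limits, not self-fluorescent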;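 for all read-outs here: cells exposed to compound for 72 h before imaging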;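 for red/green cell ratio (normalised): normalised mesenchymal count divided by normalised epithelial count so high means epithelial killing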); details: imaging cell counts, at 1 µM; for red/green cell ratio (normalised): actives lie on both sides, counts scaled to control wells, 1 = unselective
# [4] = sensitizers of A549 cells to miR-34 induction, primary screen, imaging, A549 dox-inducible miR-34, nuclei and caspase counts (AID 1347080;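 active = compounds whose cell count with miR-34 switched on is under 0.7 times the count with it off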); details: A549 miR-34 inducible, Hoechst nuclei count, 48 h
# [5] = phospholipid biosynthesis inhibitors in animal cells, primary screen, cell-based, LOPAC library, screen 4 (AID 1347384; call rule not given here); details: phospholipid biosynthesis inhibition screen, at 10 µM
# [6] = biological target: Mitogen-activated protein kinase 7 (Homo sapiens) (UniProt Q13164); assay: ERK5 transactivation activators in reporter cells, primary screen, cell-based, HTS (AID 1508626;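 active = luciferase signal above three times the same-plate solvent-only control wells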;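 note: luciferase driven by Gal4-ERK5 fusion binding five Gal4 sites before minimal TATA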); details: HeLa Gal4-ERK5 transactivation, 18 h, at 5 µM, stronger effect = higher value
# [7] = viability rescue of complex I mutant cybrids, primary screen, cell-based, galactose medium, ATP luminescence (AID 1645843;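 active = z-score of at least 1.8 in each of two replicates, scored against plate mean and spread of sample wells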;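 note: positive z means more ATP and so rescue of galactose-driven cybrid death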); details: complex I mutant cybrid cells, 72 h, stronger effect = higher value
# [8] = hESC survival regulators, cell-based (AID 493140; call rule not given here;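 note: cells exposed to compounds for four days before counting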); details: human embryonic stem cell survival screen; stronger effect = higher value
# [9] = liver-stage malaria parasite growth inhibition, primary screen, cell-based, HepG2, luciferase luminescence, HepG2 viability (AID 624349);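 note: 100% = mean of DMSO negative control wells on the same plate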; details: P. berghei liver stage in HepG2, luciferase luminescence, concentration not given here; parasite load remaining: stronger effect = lower value; viability: measured here: HepG2 viability without parasites
# [10] = survival rescue of mitochondrial mutant cells in low glucose, primary screen, MELAS cybrids, Rieske KO mouse fibroblasts, CellTiter-Glo (AID 1508586;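 active = mean z-score across replicates of 1.96 or higher in either the MELAS or the Rieske mutant cell line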;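 note: z relative to plate mean and SD of compound and empty wells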)
# [11] = polyglutamine-triggered caspase-3 activation inhibitors, cell-based (AID 1583); details: polyglutamine-induced caspase-3 activation, cell assay; stronger effect = higher value;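 tested at 10 µM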
# [12] = suppressors of polyQ aggregation in yeast, 75Q-TubU reporter (AID 1593); details: Yeast 75Q polyglutamine aggregation reporter
# [13] = rescue of polyQ-huntingtin neuronal dysfunction in worms, whole organism, C. elegans mechanosensory neurons, N-terminal huntingtin (AID 1599); details: touch response, stronger effect = higher value
# [14] = inhibitors of mitochondrial cytochrome c release, biochemical, purified mitochondria (AID 1603); details: stronger effect = lower value;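 note: mouse liver mitochondria challenged with calcium chloride; signal normalized to the plate average as 100%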
# [15] = inhibitors of polyQ protein aggregation (AID 1604); details: polyglutamine-induced protein aggregation inhibition assay; stronger effect = higher value; tested at 2.5 µM
# [16] = enhancers of glutamate uptake in motor neurons, MN-1 cell line (AID 1612); details: MN-1 motor neuron cells, stronger effect = higher value;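 note: tested at 1 µM final; 0% = mean of DMSO vehicle wells on each plate; positive means more glutamate uptake than control and negative means less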
# [17] = suppressors of polyglutamine aggregation in yeast, 75Q-TubH (AID 1616); details: S. cerevisiae 75Q-TubH polyglutamine aggregation suppression; stronger effect = higher value
# [18] = biological target: NAD(+) hydrolase SARM1 (Homo sapiens) (UniProt Q6SZW1); assay: SARM1 TIR NADase inhibitors, cell lysate, NAD-Glo luminescence (AID 1508614;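 active = compound whose remaining NAD level is above about 45 nM, limit read from the data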;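 note: higher remaining NAD means stronger inhibition of SARM1 NADase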); details: SAM-TIR HEK293T lysate NADase, at 1 µM, stronger effect = higher value
# [19] = reducers of polyQ inclusions in PC12 cells, cell-based, NGF-treated PC12, GFPQ80 (AID 1614); details: PC12 NGF-treated GFP-polyQ80 inclusion reduction;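 note: lower means fewer inclusions and 0 means no inclusions at all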
# [20] = measured here: epithelial PC-3E GFP cell survival
# [21] = measured here: mesenchymal TEM4-18 mCherry cell survival
# [22] = stronger effect = lower value, cell number ratio, induced over uninduced
# [23] = measured here: relative caspase fold change +Dox/-Dox
# [24] = measured here: total cells with miR-34 induction, stronger effect = lower value
# [25] = measured here: total cells without miR-34 induction
# [26] = MELAS cybrid survival, CellTiter-Glo 48 h, stronger effect = higher value
# [27] = Rieske KO mouse fibroblast survival, CellTiter-Glo 72 h
# Sequence of NAD(+) hydrolase SARM1 (Homo sapiens) (Q6SZW1 whole entry, looked up): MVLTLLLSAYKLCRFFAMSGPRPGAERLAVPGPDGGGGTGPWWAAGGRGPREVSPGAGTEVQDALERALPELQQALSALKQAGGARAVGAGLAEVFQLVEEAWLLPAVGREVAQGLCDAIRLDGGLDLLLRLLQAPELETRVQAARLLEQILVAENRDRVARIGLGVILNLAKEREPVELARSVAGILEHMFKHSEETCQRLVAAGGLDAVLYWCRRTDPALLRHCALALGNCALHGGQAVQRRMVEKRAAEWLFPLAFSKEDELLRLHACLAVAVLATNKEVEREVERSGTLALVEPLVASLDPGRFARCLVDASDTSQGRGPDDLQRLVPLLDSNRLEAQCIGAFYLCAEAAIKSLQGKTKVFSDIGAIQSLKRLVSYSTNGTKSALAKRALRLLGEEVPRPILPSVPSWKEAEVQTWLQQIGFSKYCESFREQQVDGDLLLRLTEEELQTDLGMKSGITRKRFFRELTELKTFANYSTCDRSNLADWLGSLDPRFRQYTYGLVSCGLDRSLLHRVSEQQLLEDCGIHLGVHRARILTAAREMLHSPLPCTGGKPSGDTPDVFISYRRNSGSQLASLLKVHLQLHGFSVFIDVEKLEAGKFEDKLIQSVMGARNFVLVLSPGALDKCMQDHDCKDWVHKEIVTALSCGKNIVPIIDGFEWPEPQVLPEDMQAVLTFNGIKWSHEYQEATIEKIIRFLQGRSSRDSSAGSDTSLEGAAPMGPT
# Sequence of Mitogen-activated protein kinase 7 (Homo sapiens) (Q13164 whole entry, looked up, the tested form may be a part): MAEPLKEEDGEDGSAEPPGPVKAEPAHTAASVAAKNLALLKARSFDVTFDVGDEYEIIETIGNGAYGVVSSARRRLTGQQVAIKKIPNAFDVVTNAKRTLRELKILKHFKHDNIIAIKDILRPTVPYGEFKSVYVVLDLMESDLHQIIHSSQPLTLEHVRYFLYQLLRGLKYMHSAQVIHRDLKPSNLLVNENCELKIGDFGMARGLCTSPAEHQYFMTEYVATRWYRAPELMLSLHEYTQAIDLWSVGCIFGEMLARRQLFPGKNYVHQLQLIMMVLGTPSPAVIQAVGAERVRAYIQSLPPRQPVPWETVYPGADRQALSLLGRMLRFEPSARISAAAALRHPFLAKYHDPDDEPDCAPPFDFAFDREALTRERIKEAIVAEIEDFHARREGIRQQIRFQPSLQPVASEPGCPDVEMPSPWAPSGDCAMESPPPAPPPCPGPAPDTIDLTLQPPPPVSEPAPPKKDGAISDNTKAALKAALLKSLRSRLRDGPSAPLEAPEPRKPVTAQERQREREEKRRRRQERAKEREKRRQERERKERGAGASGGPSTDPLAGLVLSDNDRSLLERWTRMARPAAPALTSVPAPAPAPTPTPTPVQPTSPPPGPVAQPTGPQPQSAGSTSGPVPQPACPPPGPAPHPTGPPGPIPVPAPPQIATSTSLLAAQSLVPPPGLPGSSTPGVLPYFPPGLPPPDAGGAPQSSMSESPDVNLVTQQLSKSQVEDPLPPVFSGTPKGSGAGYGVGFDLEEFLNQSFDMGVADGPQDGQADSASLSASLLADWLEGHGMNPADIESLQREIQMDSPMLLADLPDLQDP
# Sequence of 6-phosphogluconate dehydrogenase, decarboxylating (Homo sapiens) (P52209 whole entry, looked up): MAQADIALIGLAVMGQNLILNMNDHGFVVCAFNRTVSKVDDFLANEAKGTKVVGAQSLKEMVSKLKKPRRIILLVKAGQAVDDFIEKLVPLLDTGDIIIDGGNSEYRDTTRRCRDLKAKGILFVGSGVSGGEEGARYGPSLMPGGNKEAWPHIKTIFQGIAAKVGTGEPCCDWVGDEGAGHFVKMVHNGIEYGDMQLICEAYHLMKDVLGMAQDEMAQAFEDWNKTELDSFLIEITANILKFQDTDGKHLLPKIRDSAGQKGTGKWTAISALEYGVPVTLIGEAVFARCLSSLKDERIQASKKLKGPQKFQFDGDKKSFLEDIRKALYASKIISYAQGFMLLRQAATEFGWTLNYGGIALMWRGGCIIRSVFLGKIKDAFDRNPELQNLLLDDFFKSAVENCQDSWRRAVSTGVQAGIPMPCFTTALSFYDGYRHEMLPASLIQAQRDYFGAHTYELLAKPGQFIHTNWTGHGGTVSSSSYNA
structure (smiles),measurement,setting,value
O=C(O)c1cc2cc(F)ccc2[nH]1,period change,[1],0.04 h (inactive)
same,inhibition,[2],0.201% (inactive)
same,red/green cell ratio (normalised),[3],0.92 (inactive)
same,normalised cell number,[3]; [20],0.97
same,normalised cell number,[3]; [21],0.89
same,fold change,[4]; [22],0.936 (inactive)
same,fold change,[4]; [23],1.52
same,cell count,[4]; [24],9030
same,cell count,[4]; [25],9650
same,outcome,[5],inactive
same,luciferase signal,[6],24 AU (inactive)
same,z-score,[7],1.04 (inactive)
CC(=O)Oc1ccccc1C(=O)Oc1ccccc1C(=O)O,survival,[8],16.8 (inactive)
same,parasite load remaining,[9],36.8% (inactive) and 92.5% (inactive)
same,viability,[9],53.8% and 90.5%
same,inhibition,[2],14.2% (inactive)
same,red/green cell ratio (normalised),[3],1.07 (inactive)
same,normalised cell number,[3]; [20],0.97
same,normalised cell number,[3]; [21],1.04
same,fold change,[4]; [22],0.938 (inactive)
same,fold change,[4]; [23],0.828
same,cell count,[4]; [24],8700
same,cell count,[4]; [25],9270
same,z-score,[10]; [26],-0.224 (inactive)
same,z-score,[10]; [27],0.071
same,luciferase signal,[6],48 AU (inactive)
COc1cc2c(cc1OC)-c1cc3ccc(OC)c(OC)c3c[n+]1CC2,survival,[8],1.83 (inactive)
same,parasite load remaining,[9],110% (inactive) and 92.2% (inactive) and 65.3% (inactive)
same,viability,[9],114% and 73.3% and 79.6%
same,inhibition,[2],-0.646% (inactive) and 1.04% (inactive)
same,red/green cell ratio (normalised),[3],0.85 (inactive) and 0.9 (inactive)
same,normalised cell number,[3]; [20],1.04 and 1.09
same,normalised cell number,[3]; [21],0.88 and 0.98
same,fold change,[4]; [22],0.898 (inactive) and 1 (inactive)
same,fold change,[4]; [23],1.49 and 0.581
same,cell count,[4]; [24],8980 and 7680
same,cell count,[4]; [25],9990 and 7660
same,z-score,[10]; [26],-0.0781 (inactive)
same,z-score,[10]; [27],0.0197
same,luciferase signal,[6],352 AU (active)
CC(CN(C)C)CN1c2ccccc2Sc2ccccc21 (stereo unspecified),inhibition,[11],-4.15%
same,score,[12],1.25
same,rescue above control,[13],0
same,cytochrome c release ratio,[14],1.2
same,inhibition of aggregation,[15],52.6%
same,glutamate uptake change,[16],-15.4%
same,aggregation suppression score,[17],1.08
same,survival,[8],1.08 (inactive)
same,parasite load remaining,[9],56% (inactive) and 101% (inactive) and 20% (inactive)
same,viability,[9],86.7% and 71.6% and 86.5%
same,inhibition,[2],3.47% (inactive)
same,red/green cell ratio (normalised),[3],0.95 (inactive)
same,normalised cell number,[3]; [20],1.1
same,normalised cell number,[3]; [21],1.05
same,fold change,[4]; [22],0.881 (inactive) and 0.895 (inactive)
same,fold change,[4]; [23],1.1 and 2.21
same,cell count,[4]; [24],7480 and 9410
same,cell count,[4]; [25],8490 and 10500
same,z-score,[10]; [26],0.461 (inactive)
same,z-score,[10]; [27],-0.196
same,remaining NAD,[18],10 nM (inactive)
same,luciferase signal,[6],76 AU (inactive)
CC(C)(C)NC[C@H](O)c1ccc(O)c(CO)c1,inhibition,[2],-0.348% (inactive)
same,red/green cell ratio (normalised),[3],0.77 (inactive)
same,normalised cell number,[3]; [20],1.2
same,normalised cell number,[3]; [21],0.92
same,fold change,[4]; [22],0.873 (inactive)
same,fold change,[4]; [23],1.01
same,cell count,[4]; [24],7950
same,cell count,[4]; [25],9100
same,z-score,[10]; [26],0.715 (inactive)
same,z-score,[10]; [27],-0.611
same,remaining NAD,[18],10 nM (inactive)
same,luciferase signal,[6],112 AU (inactive)
Cn1c(=O)[nH]c2ncn(C)c2c1=O,inhibition,[11],15.7%
same,score,[12],1.32
same,rescue above control,[13],-11.3
same,cytochrome c release ratio,[14],1.26
same,inhibition of aggregation,[15],52.4%
same,glutamate uptake change,[16],1.28%
same,inclusion score,[19],2
same,aggregation suppression score,[17],1.3
same,period change,[1],-0.1 h (inactive)
same,inhibition,[2],-14.1% (inactive)
same,red/green cell ratio (normalised),[3],0.89 (inactive)
same,normalised cell number,[3]; [20],1.01
same,normalised cell number,[3]; [21],0.9
same,fold change,[4]; [22],0.988 (inactive)
same,fold change,[4]; [23],1.17
same,cell count,[4]; [24],9800
same,cell count,[4]; [25],9920
same,outcome,[5],inactive
same,z-score,[7],0.31 (inactive)
O=c1cc(-c2ccccc2)oc2c(O)c(O)ccc12,inhibition,[11],17.3%
same,score,[12],0.23
same,rescue above control,[13],-0.88
same,cytochrome c release ratio,[14],0.65
same,inhibition of aggregation,[15],81.7%
same,glutamate uptake change,[16],0.12%
same,inclusion score,[19],1.5
same,aggregation suppression score,[17],0.00444
same,inhibition,[2],-53.2% (inactive)
same,red/green cell ratio (normalised),[3],0.99 (inactive)
same,normalised cell number,[3]; [20],0.99
same,normalised cell number,[3]; [21],0.98
same,fold change,[4]; [22],1.65 (inactive)
same,fold change,[4]; [23],0.979
same,cell count,[4]; [24],3960
same,cell count,[4]; [25],2390
same,outcome,[5],inactive
same,luciferase signal,[6],32 AU (inactive)
same,z-score,[7],-0.44 (inactive)
O=C1OC(=O)C2C3CCC(O3)C12 (stereo unspecified),period change,[1],-0.06 h (inactive)
same,inhibition,[2],14.8% (inactive)
same,red/green cell ratio (normalised),[3],0.77 (inactive)
same,normalised cell number,[3]; [20],1.38
same,normalised cell number,[3]; [21],1.06
same,fold change,[4]; [22],1.08 (inactive)
same,fold change,[4]; [23],0.974
same,cell count,[4]; [24],8750
same,cell count,[4]; [25],8080
same,outcome,[5],inactive
same,luciferase signal,[6],52 AU (inactive)
same,z-score,[7],-0.385 (inactive)
CN1CC(=O)N=C1N,inhibition,[11],-27.2%
same,score,[12],1.33
same,rescue above control,[13],-3.62
same,cytochrome c release ratio,[14],0.51
same,inhibition of aggregation,[15],97.4%
same,glutamate uptake change,[16],32%
same,inclusion score,[19],2
same,aggregation suppression score,[17],1.7
same,inhibition,[2],10.8% (inactive)
same,red/green cell ratio (normalised),[3],1.04 (inactive)
same,normalised cell number,[3]; [20],0.96
same,normalised cell number,[3]; [21],1
same,remaining NAD,[18],10 nM (inactive)
same,luciferase signal,[6],68 AU (inactive)
CC(=O)Nc1ccc(OC(=O)c2ccccc2O)cc1,inhibition,[11],-0.86%
same,score,[12],0.55
same,rescue above control,[13],4.5
same,cytochrome c release ratio,[14],1.29
same,inhibition of aggregation,[15],92.3%
same,glutamate uptake change,[16],0.86%
same,inclusion score,[19],2
same,aggregation suppression score,[17],0.54
same,parasite load remaining,[9],50.3% (inactive)
same,viability,[9],71.4%
same,inhibition,[2],-12.6% (inactive)
same,red/green cell ratio (normalised),[3],0.93 (inactive)
same,normalised cell number,[3]; [20],1.16
same,normalised cell number,[3]; [21],1.08
same,remaining NAD,[18],10 nM (inactive)
same,luciferase signal,[6],40 AU (inactive)
O=c1[nH]c(=O)n(C2C[C@H](O)[C@@H](CO)O2)cc1C(F)(F)F (stereo partly specified),parasite load remaining,[9],74% (inactive) and 246% (inactive) and 30.9% (inactive)
same,viability,[9],71.7% and 82.9% and 99%
same,inhibition,[2],10.3% (inactive)
same,red/green cell ratio (normalised),[3],1.34 (inactive)
same,normalised cell number,[3]; [20],0.93
same,normalised cell number,[3]; [21],1.25
same,fold change,[4]; [22],1.06 (inactive) and 0.925 (inactive)
same,fold change,[4]; [23],0.737 and 3.77
same,cell count,[4]; [24],2260 and 12300
same,cell count,[4]; [25],2140 and 13300
Cc1[nH]ccc2c1[nH]c1cc(=O)ccc12,survival,[8],3 (inactive)
same,parasite load remaining,[9],74.5% (inactive) and 99.2% (inactive) and 81.5% (inactive)
same,viability,[9],88.4% and 65.9% and 69.9%
same,inhibition,[2],8.86% (inactive)
same,red/green cell ratio (normalised),[3],0.84 (inactive)
same,normalised cell number,[3]; [20],1
same,normalised cell number,[3]; [21],0.83
same,fold change,[4]; [22],0.837 (inactive)
same,fold change,[4]; [23],1.33
same,cell count,[4]; [24],6490
same,cell count,[4]; [25],7750
same,luciferase signal,[6],76 AU (inactive)
CCOC(=O)CCC(=O)O[C@H]1[C@H](O[C@@H]2[C@@H](C)[C@H](O[C@H]3C[C@@](C)(OC)[C@@H](O)[C@H](C)O3)[C@@H](C)C(=O)O[C@H](CC)[C@@](C)(O)[C@H](O)[C@@H](C)C(=O)[C@H](C)C[C@@]2(C)O)O[C@H](C)C[C@@H]1N(C)C,inhibition,[11],26.4%
same,score,[12],1.27
same,rescue above control,[13],16.6
same,cytochrome c release ratio,[14],1.72
same,inhibition of aggregation,[15],47.5%
same,glutamate uptake change,[16],-6.79%
same,inclusion score,[19],2
same,aggregation suppression score,[17],1.2
same,parasite load remaining,[9],61.8% (inactive)
same,viability,[9],170%
same,inhibition,[2],-8.96% (inactive)
same,red/green cell ratio (normalised),[3],1.11 (inactive)
same,normalised cell number,[3]; [20],1.38
same,normalised cell number,[3]; [21],1.54
same,fold change,[4]; [22],0.87 (inactive)
same,fold change,[4]; [23],1.05
same,cell count,[4]; [24],11100
same,cell count,[4]; [25],12700
same,remaining NAD,[18],10 nM (inactive)
same,luciferase signal,[6],208 AU (inactive)
